# Laboratory results published in PubChem BioAssay (NCI).
# Compounds without any hit were thinned out: in the full panel of roughly 83,000, 20% have a hit.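 48-hour exposure, single concentration, 96-well plates; percent growth endpoint where 0 means no net growth. Active: below 10.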 Unmarked numbers belong to inactive results. Activity calls are given as the source filed them.
# Tested on: ACHN renal
# Assay: NCI-60 one-dose screen, 48 h (100 = growth as untreated, 0 = no growth, -100 = all killed)
# Details: 10 µM unless noted
row,SMILES,growth
1,C=CCN(C)C,105%
2,CCC(CCCN1C(=O)c2ccccc2C1=O)Nc1cc(OC)cc2cccnc12 (centres undefined),103%
3,O=c1c(N=Nc2nccs2)c(-c2ccccc2)[nH]n1-c1nc(-c2ccccc2)cs1,35.4%
4,CCOC(=O)C1C(=O)C(=O)N(C(C)C)C1C(=O)OCC (centres undefined),94.3%
5,CCOP1(=O)CC(C)=C(Cl)C(P(=O)(O)O)C1 (centres undefined),101%
6,O=C(O)CC1Cc2ccccc2C1C(=O)O (centres undefined),109%
7,CCc1ccc(C(=Nc2ccc(N(C)C(=O)CN3CCN(C)CC3)cc2)c2c(O)[nH]c3ccc(C(=O)OC)cc23)cc1,-69.1% (active)
8,O=C1CSC(c2ccccc2Cl)N1c1nnc(-c2ccncc2)o1 (centres undefined),94.3%

# Tested on: CAKI-1 renal
# Assay: as above
# Details: 10 µM unless noted
row,SMILES,growth
1,COc1nc(OC)nc(-c2cc(C(=O)c3ccc(Br)cc3)n3cc(C)cc(C)c23)n1,64.8%
2,Brc1c(-c2ccncc2)nc2n1CCS2,90.2%
3,CCC1(CC)C(OC)NC(Br)=C(C#N)C1(C#N)C(N)=O (centres undefined),117%
4,c1cc(C2CCCCC2)ccc1OCCCCCCN1CCNCC1,55.7%
5,Cc1c([C@H](C(Cl)Cl)[C@H](O)[C@H]2C[C@H](C)C(=O)O2)ccc2c1C(=O)[C@H]1[C@H]2C[C@@H](Br)[C@@]23O[C@@H](CO[C@H]2O)CC13C (some centres undefined),-31.4% (active)
6,O=C1/C(=N\c2cc(=O)[nH]n2S(=O)(=O)c2ccccc2)Nc2ccccc21,84.8%
7,N=C(N)c1ccc(-c2ccc(-c3ccc(Cl)cc3)s2)s1,-11.6% (active)
8,COc1cc([C@@H]2c3cc4c(cc3[C@H](O)[C@H]3COC[C@@H]23)OCO4)cc(OC)c1OC,62.3%
9,O=Nc1c(-c2c(O)[nH]c3cc(Br)ccc23)[nH]c2ccccc12,2.36% (active)
10,CC1(C)CC(=O)C2=C(C1)Oc1nc(N)c(C#N)c(N)c1C2c1ccc(F)cc1 (centres undefined),92.3%
11,O=C1c2cc([N+](=O)[O-])ccc2-c2cc(Cl)c(NC(=O)C(F)(F)F)cc21,97.2%
12,COc1ccc(CNCCCN2C(=O)c3ccc4c5c(ccc(c35)C2=O)C(=O)N(CCCNCc2ccc(OC)c(OC)c2OC)C4=O)c(OC)c1OC,-52.5% (active)
13,O=C(Nc1ccccc1)Nc1ccc(Nc2ncnc3sc4c(c23)CCCC4)cc1,100%
14,O=S(=O)(Cc1cccc2c(CS(=O)(=O)c3ccc(Cl)cc3)cccc12)c1ccc(Cl)cc1,73%
15,Nc1nc2c(c3ncncc13)C(c1cccc(C(F)(F)F)c1)Cc1ncncc1-2 (centres undefined),34.5%
16,Cn1cnc2nc[nH]c2c1=S,97.9%
17,O=C(N/N=C/c1coc2ccccc2c1=O)c1cc2oc(-c3ccccc3)cc2[nH]1,95.3%
18,CCC(C)C1NC(=O)C(CC(C)C)NC(=O)C(C)NC(=O)C(C(C)C)NC(=O)C(CCCCN)NC(=O)C(CC(C)C)NC(=O)C(C(C)C)NC(=O)[C@H](C)NC(=O)C(C(C)CC)NC(=O)C(CCCN=C(N)N)NC(=O)C(CCCCN)NC(=O)C(CCCN=C(N)N)NC(=O)C(CCCCN)NC(=O)C([C@H](C)CC)NC(=O)C(CCCCN)NC1=O (some centres undefined),8.2% (active)
19,C=CCN(C)C,92.5%
20,CCC(CCCN1C(=O)c2ccccc2C1=O)Nc1cc(OC)cc2cccnc12 (centres undefined),111%
21,O=c1c(N=Nc2nccs2)c(-c2ccccc2)[nH]n1-c1nc(-c2ccccc2)cs1,35.6%
22,Cc1ccc(C(=O)Nc2ccc(CN3CCN(C)CC3)c(C(F)(F)F)c2)cc1C#Cc1cncc2ncccc12,1.96% (active)
23,CCOC(=O)C1C(=O)C(=O)N(C(C)C)C1C(=O)OCC (centres undefined),105%
24,COc1cc2c(cc1OC)C(Cc1cc(OC)c(OC)cc1[N+](=O)[O-])=NCC2,87.9%
25,CCOP1(=O)CC(C)=C(Cl)C(P(=O)(O)O)C1 (centres undefined),110%
26,O=C(O)CC1Cc2ccccc2C1C(=O)O (centres undefined),104%
27,Nc1cc2c(cc1Br)[nH]c(=O)c1ccccc12,52.9%
28,CCc1ccc(C(=Nc2ccc(N(C)C(=O)CN3CCN(C)CC3)cc2)c2c(O)[nH]c3ccc(C(=O)OC)cc23)cc1,-82.9% (active)
29,N#CCCCCCCCCCCC#N,95.2%
30,O=C1CSC(c2ccccc2Cl)N1c1nnc(-c2ccncc2)o1 (centres undefined),107%

# Tested on: A498 renal
# Assay: as above
# Details: 10 µM unless noted
row,SMILES,growth
1,COc1nc(OC)nc(-c2cc(C(=O)c3ccc(Br)cc3)n3cc(C)cc(C)c23)n1,71.3%
2,Brc1c(-c2ccncc2)nc2n1CCS2,77.6%
3,CC(=O)/C(=C\c1c(-c2ccccc2)[nH]c2ccccc12)S(=O)(=O)c1ccccc1,41.4%
4,COc1ccc(/C=N/c2cc(C(C)(C)C)nn2-c2ccccc2)cc1,103%
5,CCC1(CC)C(OC)NC(Br)=C(C#N)C1(C#N)C(N)=O (centres undefined),114%
6,COc1ccc(CN2C(=O)/C(=C\C(=O)c3ccc(OCCN4CCCC4)cc3)c3ccccc32)cc1,88.8%
7,COc1ccc(/C=C2\SC(=O)N(Cc3cc(=O)oc4ccc(OC)cc34)C2=O)cc1,93.5%
8,c1cc(C2CCCCC2)ccc1OCCCCCCN1CCNCC1,61.5%
9,Cc1c([C@H](C(Cl)Cl)[C@H](O)[C@H]2C[C@H](C)C(=O)O2)ccc2c1C(=O)[C@H]1[C@H]2C[C@@H](Br)[C@@]23O[C@@H](CO[C@H]2O)CC13C (some centres undefined),-22.6% (active)
10,O=C1/C(=N\c2cc(=O)[nH]n2S(=O)(=O)c2ccccc2)Nc2ccccc21,98.2%
11,N=C(N)c1ccc(-c2ccc(-c3ccc(Cl)cc3)s2)s1,50.9%
12,O=Nc1c(-c2c(O)[nH]c3cc(Br)ccc23)[nH]c2ccccc12,-82% (active)
13,CC1(C)CC(=O)C2=C(C1)Oc1nc(N)c(C#N)c(N)c1C2c1ccc(F)cc1 (centres undefined),102%
14,O=C1c2cc([N+](=O)[O-])ccc2-c2cc(Cl)c(NC(=O)C(F)(F)F)cc21,101%
15,O=C(Nc1ccccc1)Nc1ccc(Nc2ncnc3sc4c(c23)CCCC4)cc1,83.4%
16,O=S(=O)(Cc1cccc2c(CS(=O)(=O)c3ccc(Cl)cc3)cccc12)c1ccc(Cl)cc1,109%

row,SMILES,growth
1,COc1cc(CNC(=O)CCCC/C=C/C(C)C)ccc1OCc1nnc(Nc2ccccc2F)o1,92.5%
2,Nc1nc2c(c3ncncc13)C(c1cccc(C(F)(F)F)c1)Cc1ncncc1-2 (centres undefined),-6.07% (active)
3,O=C(N/N=C/c1coc2ccccc2c1=O)c1cc2oc(-c3ccccc3)cc2[nH]1,101%
4,CCC(C)C1NC(=O)C(CC(C)C)NC(=O)C(C)NC(=O)C(C(C)C)NC(=O)C(CCCCN)NC(=O)C(CC(C)C)NC(=O)C(C(C)C)NC(=O)[C@H](C)NC(=O)C(C(C)CC)NC(=O)C(CCCN=C(N)N)NC(=O)C(CCCCN)NC(=O)C(CCCN=C(N)N)NC(=O)C(CCCCN)NC(=O)C([C@H](C)CC)NC(=O)C(CCCCN)NC1=O (some centres undefined),20.8%
5,C=CCN(C)C,91.1%
6,CCC(CCCN1C(=O)c2ccccc2C1=O)Nc1cc(OC)cc2cccnc12 (centres undefined),84.3%
7,O=c1c(N=Nc2nccs2)c(-c2ccccc2)[nH]n1-c1nc(-c2ccccc2)cs1,28.6%
8,Cc1ccc(C(=O)Nc2ccc(CN3CCN(C)CC3)c(C(F)(F)F)c2)cc1C#Cc1cncc2ncccc12,-95.5% (active)
9,COc1cc2c(cc1OC)C(Cc1cc(OC)c(OC)cc1[N+](=O)[O-])=NCC2,56.4%
10,COc1ccc2c(c1)/C(=C1/S/C(=N/c3nnc(C)s3)NC1=O)C(=O)N2Cc1ccc(Br)cc1,4.62% (active)
11,CCOP1(=O)CC(C)=C(Cl)C(P(=O)(O)O)C1 (centres undefined),113%
12,O=C(O)CC1Cc2ccccc2C1C(=O)O (centres undefined),90.3%
13,Nc1cc2c(cc1Br)[nH]c(=O)c1ccccc12,56%
14,CCc1ccc(C(=Nc2ccc(N(C)C(=O)CN3CCN(C)CC3)cc2)c2c(O)[nH]c3ccc(C(=O)OC)cc23)cc1,-82.2% (active)
15,O=C1CSC(c2ccccc2Cl)N1c1nnc(-c2ccncc2)o1 (centres undefined),72.4%
